Test results published in ChEMBL document CHEMBL3433997, “St. Jude Leishmania screening dataset” (2016).

What was measured:
Format in all cases: functional
[1] = target: Solute carrier family 2, facilitated glucose transporter member 1 (Homo sapiens) (UniProt P11166); assay: ST_JUDE_LEISH: Cytotoxicity at 2uM final concentration against transgenic Leishmania Mexicana promastigotes LmGLUT1 that are glucose transport deficient and complemented with the human glucose transporter GLUT1. Activity is measured by DNA content using SYBR green in vitro
[2] = target: Hexose transporter 1 (Plasmodium falciparum) (UniProt O97467); assay: ST_JUDE_LEISH: Cytotoxicity at 2uM final concentration against transgenic Leishmania Mexicana promastigotes LmPfHT that are glucose transport deficient and complemented with the Plasmodium falciparum hexose transporter. Activity is measured by DNA content using SYBR green in vitro
[3] = target: Glucose transporter (Leishmania mexicana) (UniProt O61059); assay: ST_JUDE_LEISH: Cytotoxicity at 2uM final concentration against transgenic Leishmania Mexicana promastigotes LmGT2 that are glucose transport deficient and complemented with the L. Mexicana glucose transporter 2. Activity is measured by DNA content using SYBR green in vitro

Sequence of Solute carrier family 2, facilitated glucose transporter member 1 (Homo sapiens) (P11166 whole entry): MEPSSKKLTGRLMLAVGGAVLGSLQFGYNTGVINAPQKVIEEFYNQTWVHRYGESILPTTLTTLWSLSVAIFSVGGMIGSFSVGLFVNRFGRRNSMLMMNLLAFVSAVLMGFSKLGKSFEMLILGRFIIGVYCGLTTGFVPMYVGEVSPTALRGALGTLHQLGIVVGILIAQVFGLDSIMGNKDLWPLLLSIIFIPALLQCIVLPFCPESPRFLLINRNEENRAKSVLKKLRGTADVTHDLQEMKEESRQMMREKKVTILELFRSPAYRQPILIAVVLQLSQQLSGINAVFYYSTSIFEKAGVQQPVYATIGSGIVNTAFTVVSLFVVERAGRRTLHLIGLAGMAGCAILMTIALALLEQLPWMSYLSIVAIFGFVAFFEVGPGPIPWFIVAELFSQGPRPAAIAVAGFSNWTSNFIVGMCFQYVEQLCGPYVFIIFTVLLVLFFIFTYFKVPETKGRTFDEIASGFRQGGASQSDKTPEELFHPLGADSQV

Compound	inhibition [1] [%]	inhibition [2] [%]	inhibition [3] [%]
COc1ccc2nccc([C@@H](O)CN3CCC(NCc4ccc5cccc(O)c5n4)CC3)c2n1	5.63	11.5	0.77
N#Cc1ccc(CN2CCCN(Cc3cccc(NC(=O)c4ccc(Cl)c(Cl)c4)c3)CC2)cc1	9.73	7.09	9.89
O=C(CC(c1ccccc1)c1ccccc1O)N1CCOCC1 (stereo unspecified)	0.4	1.12	-0.06
Nc1cc(/C=C/c2ccc([N+](=O)[O-])o2)nc2ccccc12	104	104	101
CN(N=Cc1ccccc1)C(=N)NCCCC#Cc1cccc(CN2CCCC2)c1	11.4	6.82	1.72
CCOC(=O)c1ccc(N2CCN(c3cc(Cl)ccc3C)CC2)c(NC(=O)Nc2ccc(Cl)c(Cl)c2)c1	-3.21	-3.18	-0.61
Cc1ccnc(NC(=O)c2cc(-c3cccc([N+](=O)[O-])c3)nc3onc(C)c23)c1	6.8	7.59	4.35
O=C(NC1CCCCC1)N(Cc1ccccc1-c1ccc(CNCCc2ccccc2)cc1)C1CCN(Cc2ccccc2)CC1	4.39	3.18	-0.58
O=C(Nc1cccc(-c2ccc(-c3nc4ccccc4[nH]3)cc2)c1)c1ccncc1	8.95	4.33	2.5
Cc1ccc2c(-c3ccc([N+](=O)[O-])o3)cc(C)nc2c1	54.3	46.4	7.05
CC(=O)Oc1c(Cl)c(C)nc(C)c1-c1ccc(Oc2ccc(OC(F)(F)F)cc2)cc1	3.62	3.09	2.42
CCNc1cc(C(=O)N[C@@H](Cc2ccccc2)[C@H](O)CNCc2cc(OC)cc(OC)c2)cc(N2CCCC2=O)c1	7.69	9.03	6.42
